Records with an inconclusive call do not appear. Active and inactive are the calls of the source. Unless noted, calls come from the whole dose curve; as a rule, active = well fitted curve in the direction sought with a large enough effect; inconclusive = small, poorly fitted or top-dose-only effect, or another doubt; inactive = no such curve, though single readings can be large; an effect the other way counts as inactive or inconclusive.
Assays:
[1] = P-glycoprotein substrates identified in KB-8-5-11 adenocarcinoma cell line, qHTS therapeutic library screen (AID 1346987); note: series mostly up to about 44 µM; nearly all actives have a fitted effect of over 65% in size
Procedure, shortened: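 Compounds are pinned in dose-response onto KB-8-5-11 cells (500 cells/well, colchicine-free medium) and left 72 h at 37 degree C. CellTiter-Glo luminescence then yields AC50 values.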

[2] = NS1 protein of Zika virus - qHTS assay to identify small molecule inhibitors in human HEK 293 cells (AID 1347053); note: series mostly up to about 46 µM; nearly all actives have a fitted effect of over 55% in size
Procedure, shortened: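 Read-out is a two-antibody TR-FRET for ZIKV NS1, normalized between uninfected cells and infected cells. Compound added 1 h before MR766 infection at MOI 0.5; human HEK 293 cells incubated 24 h, 37 C.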

[3] = qHTS for Inhibitors of the Functional Ribonucleoprotein Complex (vRNP) of Lassa (LASV) Arenavirus: LASV Primary Screen - GLuc reporter signal (AID 1347082; calls by dose curve; tested in HEK293 reporter line; note: series mostly up to about 57 µM; nearly all actives have a fitted effect of over 60% in size)
[4] = qHTS for Inhibitors of the Functional Ribonucleoprotein Complex (vRNP) of Lassa (LASV) Arenavirus: Viability assay - alamar blue signal for LASV Primary Screen (AID 1347083; calls by dose curve; tested in HEK293 reporter line; note: series mostly up to about 57 µM; nearly all actives have a fitted effect of over 80% in size)
[5] = qHTS for Inhibitors of the Functional Ribonucleoprotein Complex (vRNP) of Lymphocytic Choriomeningitis Arenaviruses (LCMV): Viability assay - alamar blue signal for LCMV Primary Screen (AID 1347085; calls by dose curve; tested in HEK293 reporter line; note: series mostly up to about 57 µM; nearly all actives have a fitted effect of over 80% in size)
[6] = target: Nucleoprotein (Lymphocytic choriomeningitis virus (strain Armstrong)) (UniProt P09992); assay: qHTS for Inhibitors of the Functional Ribonucleoprotein Complex (vRNP) of Lymphocytic Choriomeningitis Arenaviruses (LCMV): LCMV Primary Screen - GLuc reporter signal (AID 1347086; calls by dose curve; note: series mostly up to about 57 µM; nearly all actives have a fitted effect of over 70% in size)
[7] = qHTS of pediatric cancer cell lines to identify multiple opportunities for drug repurposing: Primary screen for TC32 cells (AID 1347089); note: nearly all actives have a fitted effect of over 60% in size
Procedure, shortened: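 Luminescent ATP read-out (CellTiter-Glo) of metabolically active TC32 cells after 48 h exposure. Concentration-response curves came from 11-point (MIPE, 0.78 nM–46 µM) or 8-point (NPC, 0.59 nM–46 µM) primary titrations; follow-up used 11 points.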

[8] = qHTS of pediatric cancer cell lines to identify multiple opportunities for drug repurposing: Primary screen for DAOY cells (AID 1347090); note: series mostly up to about 46 µM; nearly all actives have a fitted effect of over 55% in size
Procedure, shortened: (§1)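 Viability measured as metabolically active cells via CellTiter-Glo luminescence following 48 hours of compound exposure, 11-point dilutions in confirmatory testing. 500-1,000 cells/well plated 5 hours before dosing; controls were DMSO and 2.3 µM bortezomib.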

[9] = qHTS of pediatric cancer cell lines to identify multiple opportunities for drug repurposing: Primary screen for SJ-GBM2 cells (AID 1347091)
Procedure, shortened: as §1

[10] = qHTS of pediatric cancer cell lines to identify multiple opportunities for drug repurposing: Primary screen for A673 cells (AID 1347092); note: nearly all actives have a fitted effect of over 45% in size
Procedure, shortened: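 Cell viability of A673 measured by CellTiter-Glo ATP luminescence after 48 hours compound exposure. Dilution series spanned 0.78 nM to 46 µM (MIPE, 11-point) or 0.59 nM to 46 µM (NPC, 8-point); bortezomib 2.3 uM positive control.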

[11] = qHTS of pediatric cancer cell lines to identify multiple opportunities for drug repurposing: Primary screen for SK-N-MC cells (AID 1347093); note: series mostly up to about 46 µM
Procedure, shortened: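 Metabolically active cells were quantified by ATP-dependent luminescence (CellTiter-Glo, 15 min at room temperature) following 48 h treatment. Cells had been plated at 500-1,000 per well and settled for 5 h beforehand.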

[12] = qHTS of pediatric cancer cell lines to identify multiple opportunities for drug repurposing: Primary screen for BT-37 cells (AID 1347094); note: series mostly up to about 57 µM
Procedure, shortened: (§2)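 CRCs from 8- or 11-point titrations (lowest final 0.59 nM NPC, 0.78 nM MIPE). Cell viability: CellTiter-Glo after 48 h incubation, 15 min room-temperature development, luminescence imaging.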

[13] = qHTS of pediatric cancer cell lines to identify multiple opportunities for drug repurposing: Primary screen for NB-EBc1 cells (AID 1347095)
Procedure, shortened: as §2

[14] = qHTS of pediatric cancer cell lines to identify multiple opportunities for drug repurposing: Primary screen for U-2 OS cells (AID 1347096); note: nearly all actives have a fitted effect of over 50% in size
Procedure, shortened: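 Viability after 48 h compound treatment at 37C, 500-1,000 cells/well, read as ATP luminescence with CellTiter-Glo. Primary screens used 11-point (MIPE, 0.78 nM-46 µM) or 8-point (NPC, 0.59 nM-46 µM) final concentrations; follow-up screens used 11-point dilutions.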

Measured: Potency

Nucleoprotein (Lymphocytic choriomeningitis virus (strain Armstrong)), sequence (P09992 whole entry, looked up): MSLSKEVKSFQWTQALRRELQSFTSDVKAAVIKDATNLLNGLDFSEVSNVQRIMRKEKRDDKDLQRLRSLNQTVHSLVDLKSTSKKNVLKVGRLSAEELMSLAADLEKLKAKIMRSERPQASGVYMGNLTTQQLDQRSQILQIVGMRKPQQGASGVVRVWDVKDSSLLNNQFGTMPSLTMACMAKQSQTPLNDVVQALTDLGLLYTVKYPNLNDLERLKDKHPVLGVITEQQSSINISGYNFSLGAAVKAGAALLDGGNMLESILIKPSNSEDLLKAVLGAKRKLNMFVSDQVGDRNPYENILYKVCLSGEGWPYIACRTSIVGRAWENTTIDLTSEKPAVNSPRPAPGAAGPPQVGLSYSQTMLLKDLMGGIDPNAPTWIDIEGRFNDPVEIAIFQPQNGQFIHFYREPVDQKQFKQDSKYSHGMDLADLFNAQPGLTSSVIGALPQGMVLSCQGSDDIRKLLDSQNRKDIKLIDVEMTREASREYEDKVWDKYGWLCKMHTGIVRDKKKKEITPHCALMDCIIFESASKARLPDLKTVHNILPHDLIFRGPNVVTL

CC(=O)OCC1=C(C(=O)O)N2C(=O)[C@@H](N)[C@H]2SC1
inactive: all assays above

CCOC(=O)CC(SP(=S)(OC)OC)C(=O)OCC (stereo not drawn)
not listed: [13]
inactive: all other assays above

COc1cc(CC(C)N)cc(OC)c1OC (stereo not drawn)
not listed: [9]
inactive: all other assays above

CN1CCC(O)(c2ccc(F)cc2)C(C(=O)c2ccc(F)cc2)C1 (stereo not drawn)
not listed: [13]
inactive: all other assays above

CCC1(c2ccccc2)C(=O)N(COC)C(=O)N(COC)C1=O
not listed: [9] | [13] | [14]
inactive: all other assays above

CCCCCCC(=O)CCCCCC/C=C/C[C@@H](O)[C@H](O)[C@@](N)(CO)C(=O)O
not listed: [14]
inactive: all other assays above

CN1C(=O)NC(=O)C(C)(C2=CCCCC2)C1=O (stereo not drawn)
inactive: all assays above

CCN[C@H](C)Cc1cccc(C(F)(F)F)c1
not listed: [9]
inactive: all other assays above

COc1cc(CCN)cc(OC)c1OC
not listed: [9] | [14]
inactive: all other assays above

CC(=O)NC1CCSC1=O (stereo not drawn)
inactive: all assays above

CC1(C)C(C=C(Cl)Cl)C1C(=O)OC(C#N)c1cccc(Oc2ccccc2)c1 (stereo not drawn)
not listed: [13]
inactive: all other assays above

O=C1c2ccccc2C(=O)c2ccccc21
inactive: all assays above

Nc1nc(N)nc(NC2CC2)n1
not listed: [9] | [13] | [14]
inactive: all other assays above

C[C@H](N)C(=O)c1ccccc1
not listed: [9]
inactive: all other assays above

O=C(N/N=C/c1ccc([N+](=O)[O-])o1)c1cc([N+](=O)[O-])cc([N+](=O)[O-])c1O
not listed: [9] | [14]
inactive: all other assays above

CC(C)(N)Cc1ccccc1Cl
not listed: [1]
inactive: all other assays above

C=CCC1(C(C)CC)C(=O)NC(=O)NC1=O (stereo not drawn)
not listed: [1]
inactive: all other assays above

CCC1(CC)C(=O)C=CNC1=O
not listed: [9] | [13]
inactive: all other assays above

CCC(C)C(C)(COC(N)=O)COC(N)=O (stereo not drawn)
not listed: [1] | [13]
inactive: all other assays above

C#CC(O)(C=CCl)CC (stereo not drawn)
not listed: [1] | [9] | [13] | [14]
inactive: all other assays above
